# Screens as filed in PubChem.
# TDP1 cell CPT – qHTS for Inhibitors of human tyrosyl-DNA phosphodiesterase 1 (TDP1): qHTS in cells in presence of CPT. hit rate 12% among 420,000. chicken DT40 Tdp1-/-;hTDP1 cells + 20 nM CPT, ATP luminescence, 48 h. Potency, µM (titrated, usually from 46.2 µM), actives largely listed as inhibitors; note: nearly all actives have a fitted effect of over 55% in size
#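 Cell growth measured by CellTiter-Glo luminescence after a minimum 48 h, 37 C compound exposure with 20 nM CPT in Tdp1-knockout DT40 cells stably expressing hTDP1, seeded 400/well; qHTS titration format.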
# DT40 TDP1 no CPT – qHTS for Inhibitors of human tyrosyl-DNA phosphodiesterase 1 (TDP1): qHTS in cells in absence of CPT; DT40 Tdp1-/- hTDP1 cells, no CPT, ATP luminescence, 48 h; Potency, µM (highest dose often 46.2 µM), most hits filed as inhibitors; hit rate 15% among 420,000; note: nearly all actives have a fitted effect of over 55% in size
#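 Chicken DT40 Tdp1-/- cells stably complemented with human TDP1 were seeded at 400 cells/well with DMSO in place of 20 nM camptothecin. After compound pinning, cells grew at least 48 hr at 37 °C; viability read by CellTiter-Glo luminescence.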
# HT1080 IDH1KD tx – qHTS for induction of synthetic lethality in tumor cells producing 2HG: qHTS for the HT-1080-IDH1KD cell line; HT-1080 IDH1 knockdown viability, ATP luminescence, 48 h; Potency, µM (top dose mostly 46.1 µM), most hits filed as cytotoxic; hit rate 2% among 360,000
#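 IDH1KD HT-1080 cells, 750/well, RPMI + 5% FBS; compound pinned after 2 h settling; 48 h, 37 °C; CellTiter-Glo luminescence; % activity normalised to DMSO and no-cell wells; curves fitted, classed by r2 and efficacy.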
# IL1B secr inh – qHTS for Inhibitors of Inflammasome Signaling: IL-1-beta AlphaLISA Primary Screen; THP-1 LPS/ATP IL-1B secretion, AlphaLISA, 16 h; active compounds read low; activity change, % at 57.5 µM; hit rate 4.7% among 360,000; AID 743279, 2014; in the data active = activity change below about -50%; inconclusive = mostly about -30% to -49%
#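 THP-1 cells pretreated 1 hr with compounds (up to 57.5 uM final), then stimulated with LPS (250 ng/mL final) plus ATP (1.25 mM final); secreted IL-1B measured by AlphaLISA after 16 hr, decreased signal indicating inhibition.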
# HT1080NT lethal – qHTS for induction of synthetic lethality in tumor cells producing 2HG: qHTS for the HT-1080-NT fibrosarcoma cell line; HT-1080-NT fibrosarcoma viability, CellTiter-Glo ATP luminescence, 48 h; Potency, µM (series often up to 46.1 µM), usual class: cytotoxic; hit rate 1.6% among 360,000; AID 686970, 2013;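 note: NT is the 2HG producing partner of a matched IDH1 knockdown line; nearly all actives have a fitted effect of over 55% in size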
#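 Viability of the 2HG-overproducing fibrosarcoma line after 48 hours of compound exposure at 37 degrees C was determined by luminescence with CellTiter-Glo, and concentration-effect curves were then fitted and categorized.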
# ELG1 repair inh – qHTS screen for small molecules that inhibit ELG1-dependent DNA repair in human embryonic kidney (HEK293T) cells expressing luciferase-tagged ELG1; hit rate 2.3% among 330,000; HEK293T ELG1-luciferase reporter, luminescence, 16 h; DNA damage induced by 5-fluorouridine; AID 504467, 2011; Potency, µM (top dose mostly 46.1 µM), hits mostly inhibitors; note: nearly all actives have a fitted effect of over 55% in size
#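 DMSO vehicle served as the neutral condition. Each well held 2,000 cells given 5-fluorouridine plus compound; after 16 hr at 37 °C/5% CO2, ONE-Glo was added and luciferase measured 30 min later.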
# A number is an active result; - = inactive; ? = inconclusive; . = no result shown. Sampled rows, rich in hits. Any-hit rate of the full collection: about 19%. Unless noted, calls come from the whole dose curve; as a rule, active = well fitted curve in the direction sought with a large enough effect; inconclusive = small, poorly fitted or top-dose-only effect, or another doubt; inactive = no such curve, though single readings can be large; an effect the other way counts as inactive or inconclusive.
SMILES,TDP1 cell CPT,DT40 TDP1 no CPT,HT1080 IDH1KD tx,IL1B secr inh,HT1080NT lethal,ELG1 repair inh
Nc1ncnc2c1[nH]c(=O)n2C1CC(O)C(CO)O1 (stereo not given),-,-,.,.,.,.
O=C1CCCN1CCCNC(=S)Nc1ccccc1,-,-,-,-,-,-
O=C(CSc1nc(-c2cccs2)cc(C(F)(F)F)n1)Nc1ccccc1Cl,?,18µM,.,.,.,.
COc1cccc(OC(=O)CSc2nnc(-c3ccccc3OC)o2)c1,-,-,.,.,.,.
Cc1ccc(-c2nc3cc(Cl)ccc3o2)cc1NC(=O)c1cc2ccccc2o1,-,-,.,.,.,.
O=c1c(-c2ccccc2)coc2c(CN3CCCCC3)c(O)ccc12,-,-,-,-,-,-
c1ccc(CNc2ncnc3sc4c(c23)CCC4)nc1,?,15µM,-,-,-,?
Cc1cccc(NC(=O)CN2C(=O)COc3ccc(S(=O)(=O)Nc4ccccc4)cc32)c1C,-,-,.,.,.,.
O=C(NC1CCCCC1)c1ccc2c(c1)N(Cc1ccc(Cl)cc1)C(=O)c1ccccc1S2(=O)=O,-,-,.,.,.,.
O=C1c2cccc3c([N+](=O)[O-])ccc(c23)C(=O)N1O,2.1µM,2.3µM,?,-,?,-
CC1(C)c2ccccc2N2CCC(=O)NC21/C=C/c1ccco1 (stereo not given),-,?,-,-,-,-
O=C(Cc1ccccc1)NCc1ccc2c(c1)OCO2,-,-,-,-,-,?
CN(C)c1nc(N)nc(CSc2nnnn2-c2ccc(Cl)cc2)n1,?,?,23µM,-,?,.
O=S(=O)(c1cccc2nsnc12)N1CCNCC1,-,-,-,-,-,-
O=C(Cn1ccc(NC(=O)OCc2ccccc2)nc1=O)NCc1ccc2[nH]ccc2c1,-,-,-,-,-,-
O=C(CSc1nnc(-c2cccnc2)n1-c1ccccc1)N1CCN(c2ccc(F)cc2)CC1,?,21µM,-,-,-,?
COc1cc(C(=O)NC(=S)Nc2ccc3ccccc3c2)cc(OC)c1OC,23µM,23µM,?,-,?,.
Clc1ccc(-c2cnc3cccnn23)cc1,?,?,-,-,-,.
COc1cc(NC(=O)Cn2nc(C(F)(F)F)c3c2CCCC3)c(OC)cc1Cl,21µM,16µM,.,.,.,.
O=[N+]([O-])c1ccc(Cl)c(/C=N/N2CCN(Cc3ccccc3Cl)CC2)c1,?,21µM,-,-,-,-
CCOC1=C2[C@@H](CN(S(=O)(=O)c3ccccc3C)[C@H]2c2ccc(Cl)cc2)[C@H]2C(=O)N(C3CCCCC3)C(=O)[C@H]2C1,21µM,?,-,-,-,.
NC(=S)N/N=C/c1ccccc1OC(=O)c1cc2ccccc2oc1=O,?,6.51µM,-,-,-,?
C=C1/C(=C\C=C2/CCC[C@]3(C)[C@@H]([C@H](C)OCCC(C)(C)O)CC[C@@H]23)C[C@@H](O)C[C@@H]1O,15µM,?,.,.,.,.
O=C(NCCN1C(=O)S/C(=C\c2ccc(Cl)c([N+](=O)[O-])c2)C1=O)C1=COCCO1,20.6µM,8.2µM,?,-103.0,14.6µM,?
CS(=O)(=O)N1CCC2(CCCN(C(=O)Nc3ccccc3)C2)CC1,-,-,.,.,.,.
SMILES,TDP1 cell CPT,DT40 TDP1 no CPT,HT1080 IDH1KD tx,IL1B secr inh,HT1080NT lethal,ELG1 repair inh
CC(C)(C)Nc1nc2nonc2nc1NC(C)(C)C,16µM,?,?,-68,?,-
CCOc1ccccc1NC(=O)CN1c2ccccc2S(=O)(=O)c2ccccc21,25.9µM,?,.,.,.,.
Cc1ccc(CNC(=O)c2nn(-c3ccc(Cl)cc3)nc2CO)cc1,-,-,.,.,.,.
O=c1c([N+](=O)[O-])c(NC2CCCCC2)c2ccccc2n1-c1ccccc1,16µM,?,-,-,-,-
COc1ccc(CNc2oc(COc3ccc(Cl)cc3)nc2C#N)cc1,?,?,-,-,-,?
CCOC(=O)CCn1c(=O)c2c(nc(Br)n2Cc2ccccc2)n(C)c1=O,-,-,-,-,-,?
CS(=O)(=O)N1CCN(c2ccc(NC(=O)c3ccccc3)cc2)CC1,-,-,-,-,-,?
Cc1cc(C)c(S(=O)(=O)NCC(c2cccnc2)N2CCN(Cc3ccccc3)CC2)c(C)c1 (stereo not given),?,?,-,-,-,-
CCn1ccc(-c2ccccc2)c(C#N)c1=O,-,-,-,-,-,-
Cc1sc2nc(C(C)C)nc(SCC(=O)N3CCN(C(=O)c4ccco4)CC3)c2c1C,?,?,-,-,-,18.4µM
